From PubChem BioAssay come the findings set out here.

The structures appear in SMILES notation. Records with an inconclusive call do not appear. The source made the active and inactive calls.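 How the source made its calls, unless noted: active means response below a set limit, under 55% cells CD8-positive and vesicle-bound, and CD8 cells' 90th-percentile brightness under 279; inactive means the rest.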

One may read the inhibition as the drop in the measured response relative to a control, in per cent.

Test [1] in a line: rapamycin-like changes in RPL19A-GFP expression – cell-based, S. cerevisiae, multiplex flow cytometry, primary screen (AID 1862; in the data active means percent of DMSO control GFP below about 86%;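 further: lower values mimic rapamycin by blocking the RPL19A rise seen in DMSO cells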). Conditions: S. cerevisiae RPL19A-GFP strain, flow cytometry fluorescence, 3 h; at 10 µM; stronger effect = lower value. Background: In flow cytometry, cells or beads pass a laser one at a time.
Test [2] in a line: TOR pathway GLN3 branch reporter MEP2-GFP changes – S. cerevisiae, multiplex flow cytometry, primary screen (AID 1867;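 active means GFP response, as percent of the DMSO control, above the screen-wide mean plus 3 SD, about 139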;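 further: median GFP channel fluorescence of barcode-gated MEP2-GFP cells measured by flow cytometry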). The conditions noted are these: S. cerevisiae MEP2-GFP strain, 3 h, at 10 µM, stronger effect = higher value, 100% means same as DMSO wells.
Test [3] can be described thus: TOR pathway RTG branch CIT2 reporter changes – S. cerevisiae, GFP fusion, multiplex flow cytometry, primary screen (AID 1870;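 active means percent response above a set limit, the screen-wide mean plus 3 SD, cut at about 130% in these data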;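 further: barcoded CIT2-GFP strain pooled with four other GFP strains with rapamycin as positive control; median GFP fluorescence per well over plate mean of DMSO wells so 100% = DMSO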). Conditions: S. cerevisiae CIT2-GFP expression, 3 h, at 10 µM, stronger effect = higher value.
The nature of test [4]: TOR pathway LAP4-GFP level changes – S. cerevisiae, multiplex flow cytometry, primary screen (AID 1873;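 active means GFP signal, as percent of the solvent control, above the screen mean plus 3 SD, about 149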). The conditions noted are these: S. cerevisiae LAP4-GFP expression, 3 h, at 10 µM, stronger effect = higher value.
Test [5] is described as follows: yeast AGP1-GFP level changes, GLN3 branch – cell-based, multiplex flow cytometry, S. cerevisiae, primary screen (AID 1887;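 active means GFP signal above the screen-wide mean plus 3 SD, that is over about 124.5% of the solvent control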;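 further: AGP1-GFP fusion strain of S. cerevisiae within a five-strain barcoded multiplex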). Conditions: 3 h, at 10 µM, stronger effect = higher value.
Test [6] in a line: reduced mouse 2C T cell binding to pMHC/ICAM-1 vesicles – MLPCN validation set, flow cytometry, LFA-1/ICAM-1 modulator project, pilot screen (AID 2523).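 On vesicle binding response: mean PE anti-B7-1 fluorescence of CD8+ cells relative to row control; 100% = QL9-loaded vesicles with DMSO vehicle in the same plate row.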 The conditions noted are these: 2C mouse CD8+ T cells, at 7 µM, stronger effect = lower value; double positive events: measured here: CD8+/vesicle+ event percentage.
Test [7] deals with Integrin beta-1 (Homo sapiens) + Integrin alpha-4 (Homo sapiens) (UniProt P13612+P05556). Kind of test: alpha4beta1 integrin LIBS antibody binding reduction – U937 cells, HUTS-21 mAb, flow cytometry, validation set, VLA-4 allosteric modulator project, pilot screen (AID 2674;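 active means inhibition above 50%, about 3 SD of the validation set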;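 further: antibody binding induced by the VLA-4 ligand LDV present at three times its Kd; 0% = LDV ligand with antibody and no compound and 100% = antibody without LDV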). The conditions noted are these: HUTS-21 LIBS mAb binding, at 6.7 µM, stronger effect = higher value, binding induced by LDV ligand.

The nature of test [8]: calorie-restriction mimetic ROS inhibitors, yeast – validation compound set, pilot screen (AID 2706;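 active means superoxide response below 65% of plate, a cut near 3 SD across the whole screen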;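 further: yeast exposed to compound for one week at 30 degrees C before staining; 100% = mean of all compound wells on the same plate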). The conditions noted are these: S. cerevisiae aging, superoxide DHE fluorescence; at 10 µM; stronger effect = lower value.
In test [9] the target is Beta-adrenergic receptor kinase 1 (Homo sapiens) (UniProt P25098). Nature of the test: GRK2 binders displacing RNA aptamer, biochemical, validation, human GRK2, bead flow cytometry (AID 488806;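 active means aptamer binding inhibition above 30%, about 3 SD of noise from non-fluorescent compounds; inactive means inhibition at or below 30%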). Conditions: bead-bound GRK2, FAM-aptamer displacement, at 10 µM, stronger effect = higher value.
The target in test [10] is Beta-2 adrenergic receptor (Homo sapiens) (UniProt P07550). Kind of test: agonist-induced loss of surface beta2AR – cell-based, FAP fluorogen, flow cytometry, validation set, pilot screen (AID 504459;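 active means percent response above 42, roughly 3 SD of non-fluorescent test compounds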;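 further: agonist-driven loss of surface beta2AR via internalization measured by FAP dye flow cytometry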). The conditions noted are these: Am2.2-beta2AR cells, at 10 µM, stronger effect = higher value.
Test [11] deals with AP-2 complex subunit beta (Homo sapiens) (UniProt P63010). Nature of the test: beta-arrestin/AP2 interaction blockers – biochemical, validation set, GST-AP2 beads, flow cytometry, pilot screen (AID 504541;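 active means inhibition above 54%, about 3 SD of non-fluorescent compounds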;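 further: AP2 carries R879A mutation and is captured from E. coli lysate; bead-bound FITC arrestin peptide fluorescence measuring arrestin peptide binding to AP2; 0% = DMSO wells and 100% = excess unlabeled arrestin peptide control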). The conditions noted are these: FITC arrestin peptide, at 10 µM, stronger effect = higher value, AP2 beta2 appendage fragment, R879A mutant.
Test [12] is described as follows: cytosolic pH regulators acting via V-ATPase – S. cerevisiae, pHLuorin, HTS validation (AID 504600; in the data active means response above about 15%;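 further: plate controls were DMSO for no effect and reference compound for full effect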). Conditions: V-ATPase proton transport, at 10 µM, stronger effect = higher value.
Test [13] concerns anti-desmoglein-3 scFv antibody binding to human DSG3. Nature of the test: blockers of pathogenic pemphigus antibody–desmoglein-3 binding – biochemical, validation compound set, bead-based, flow cytometry, pilot screen (AID 588368;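 active means binding below the plate cutoff, the plate median minus 3 SD, with a reading above zero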;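 further: signal is the median channel fluorescence of bead-bound GFP antibody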). The conditions noted are these: Protein G beads, DSG3-Fc, scFv-GFP binding, at 10 µM, stronger effect = lower value.
Test [14] is described as follows: Nile Red efflux blockade in pump-expressing yeast – validation compound set, multiplex, phenotypic, pilot screen (AID 588506;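 active means efflux inhibition above 0.42, the validation set average plus 4 SD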;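 further: Nile Red retained in cells so higher fluorescence means more efflux inhibition; 0 = negative control wells and 1 = enniatin B 25 µM full block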). Conditions: S. cerevisiae pump-expressing triplex, Nile Red efflux flow cytometry; at 10 µM; stronger effect = higher value; the pumps come from Candida albicans.
The target in test [15] is ATP-binding cassette sub-family B member 6 (Homo sapiens) (UniProt Q9NP58). Nature of the test: blockers of ABCB6-driven porphyrin uptake – K562-ABCB6 cells, flow cytometry, validation set, pilot screen (AID 588550;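 active means inhibition above the screen-wide mean plus 3 SD, about 51%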;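 further: 0% = DMSO wells and 100% = benzethonium chloride 70 µM positive control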). The conditions noted are these: K562-ABCB6 porphyrin accumulation, 1 h, at 10 µM, stronger effect = higher value.
A short description of test [16]: AML differentiation inducers, ER-HoxA9 marrow cells – cell-based, GFP/MAC1 double positive, flow cytometry, validation set, primary screen (AID 588685;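 active means differentiation response of at least 50%, scaled between solvent and reference control, from cells with both markers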;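 further: compound exposure lasts four days before antibody staining and flow analysis; 0% = DMSO wells and 100% = 5 µM fulvestrant positive control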). Conditions: stronger effect = higher value, normalized: vehicle 0, fulvestrant 100.

AP-2 complex subunit beta (Homo sapiens), sequence (P63010 whole entry, looked up, the tested form may be a part, one chain of several): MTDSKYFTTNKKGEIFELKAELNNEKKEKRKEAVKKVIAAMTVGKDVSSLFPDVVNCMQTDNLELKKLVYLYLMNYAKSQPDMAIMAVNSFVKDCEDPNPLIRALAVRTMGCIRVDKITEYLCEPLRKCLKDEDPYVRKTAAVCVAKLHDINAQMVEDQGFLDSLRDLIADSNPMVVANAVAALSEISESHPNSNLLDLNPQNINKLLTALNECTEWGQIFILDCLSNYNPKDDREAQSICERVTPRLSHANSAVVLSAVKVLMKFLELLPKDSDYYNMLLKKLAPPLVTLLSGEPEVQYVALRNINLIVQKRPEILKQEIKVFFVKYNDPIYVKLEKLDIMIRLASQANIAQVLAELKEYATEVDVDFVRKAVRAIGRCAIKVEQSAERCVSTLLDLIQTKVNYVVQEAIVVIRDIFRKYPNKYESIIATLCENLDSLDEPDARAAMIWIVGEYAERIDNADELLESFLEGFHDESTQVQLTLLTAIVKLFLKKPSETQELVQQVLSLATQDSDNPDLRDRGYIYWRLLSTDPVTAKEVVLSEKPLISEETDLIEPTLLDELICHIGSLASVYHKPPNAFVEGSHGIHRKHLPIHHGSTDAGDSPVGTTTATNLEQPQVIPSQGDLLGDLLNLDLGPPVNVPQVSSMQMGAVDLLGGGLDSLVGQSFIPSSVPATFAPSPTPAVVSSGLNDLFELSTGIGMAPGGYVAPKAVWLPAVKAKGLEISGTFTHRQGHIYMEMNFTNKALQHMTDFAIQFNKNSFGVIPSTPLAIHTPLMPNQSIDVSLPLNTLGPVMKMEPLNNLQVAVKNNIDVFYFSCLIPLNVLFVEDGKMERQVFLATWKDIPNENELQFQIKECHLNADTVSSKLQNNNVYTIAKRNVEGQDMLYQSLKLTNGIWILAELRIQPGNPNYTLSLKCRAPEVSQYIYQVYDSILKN
Integrin beta-1 (Homo sapiens) + Integrin alpha-4 (Homo sapiens), sequence (P05556 whole entry, looked up): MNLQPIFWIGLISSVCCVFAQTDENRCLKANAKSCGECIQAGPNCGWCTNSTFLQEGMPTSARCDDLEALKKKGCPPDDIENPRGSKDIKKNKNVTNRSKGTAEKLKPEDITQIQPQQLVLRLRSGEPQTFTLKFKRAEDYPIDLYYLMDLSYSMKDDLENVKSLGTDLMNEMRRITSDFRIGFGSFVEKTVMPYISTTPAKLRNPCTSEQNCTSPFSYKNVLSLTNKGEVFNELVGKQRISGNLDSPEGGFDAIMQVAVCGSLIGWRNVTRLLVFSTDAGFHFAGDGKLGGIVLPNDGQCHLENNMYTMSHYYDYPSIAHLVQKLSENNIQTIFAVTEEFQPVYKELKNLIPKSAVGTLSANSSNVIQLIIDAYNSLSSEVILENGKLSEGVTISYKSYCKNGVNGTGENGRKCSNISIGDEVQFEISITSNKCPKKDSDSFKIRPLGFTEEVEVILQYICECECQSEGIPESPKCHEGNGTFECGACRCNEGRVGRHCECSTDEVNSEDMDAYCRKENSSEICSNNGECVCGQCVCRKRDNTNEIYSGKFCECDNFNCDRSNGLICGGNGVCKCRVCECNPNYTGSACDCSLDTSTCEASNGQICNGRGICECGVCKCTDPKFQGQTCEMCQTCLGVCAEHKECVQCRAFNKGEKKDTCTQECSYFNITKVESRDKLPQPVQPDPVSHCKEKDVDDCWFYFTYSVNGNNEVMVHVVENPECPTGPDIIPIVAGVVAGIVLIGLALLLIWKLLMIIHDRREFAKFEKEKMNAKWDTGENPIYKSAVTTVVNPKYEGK
Integrin beta-1 (Homo sapiens) + Integrin alpha-4 (Homo sapiens), sequence (P13612 whole entry, looked up): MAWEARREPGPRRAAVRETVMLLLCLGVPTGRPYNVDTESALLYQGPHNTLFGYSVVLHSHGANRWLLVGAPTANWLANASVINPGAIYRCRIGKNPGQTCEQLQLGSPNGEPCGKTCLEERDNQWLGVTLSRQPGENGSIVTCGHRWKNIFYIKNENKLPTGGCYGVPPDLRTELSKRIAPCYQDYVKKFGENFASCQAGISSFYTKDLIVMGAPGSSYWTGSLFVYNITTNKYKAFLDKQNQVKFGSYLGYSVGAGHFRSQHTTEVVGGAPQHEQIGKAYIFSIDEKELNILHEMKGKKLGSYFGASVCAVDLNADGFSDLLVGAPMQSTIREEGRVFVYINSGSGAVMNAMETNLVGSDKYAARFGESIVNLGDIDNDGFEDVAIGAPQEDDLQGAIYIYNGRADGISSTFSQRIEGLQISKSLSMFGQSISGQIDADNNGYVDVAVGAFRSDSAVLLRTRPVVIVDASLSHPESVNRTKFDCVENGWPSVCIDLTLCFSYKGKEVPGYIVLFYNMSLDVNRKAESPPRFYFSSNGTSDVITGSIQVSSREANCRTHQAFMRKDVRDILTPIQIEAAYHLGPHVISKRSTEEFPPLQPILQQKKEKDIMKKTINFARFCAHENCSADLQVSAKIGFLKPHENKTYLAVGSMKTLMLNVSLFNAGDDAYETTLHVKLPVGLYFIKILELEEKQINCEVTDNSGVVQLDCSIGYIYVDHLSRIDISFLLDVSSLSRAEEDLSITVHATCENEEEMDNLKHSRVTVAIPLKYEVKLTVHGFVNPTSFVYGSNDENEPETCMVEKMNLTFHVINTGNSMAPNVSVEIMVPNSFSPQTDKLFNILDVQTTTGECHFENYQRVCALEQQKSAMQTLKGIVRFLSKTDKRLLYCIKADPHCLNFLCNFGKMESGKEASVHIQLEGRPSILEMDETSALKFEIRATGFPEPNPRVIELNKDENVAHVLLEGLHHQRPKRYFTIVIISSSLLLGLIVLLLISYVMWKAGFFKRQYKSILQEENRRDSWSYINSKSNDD
Beta-2 adrenergic receptor (Homo sapiens), sequence (P07550 whole entry, looked up): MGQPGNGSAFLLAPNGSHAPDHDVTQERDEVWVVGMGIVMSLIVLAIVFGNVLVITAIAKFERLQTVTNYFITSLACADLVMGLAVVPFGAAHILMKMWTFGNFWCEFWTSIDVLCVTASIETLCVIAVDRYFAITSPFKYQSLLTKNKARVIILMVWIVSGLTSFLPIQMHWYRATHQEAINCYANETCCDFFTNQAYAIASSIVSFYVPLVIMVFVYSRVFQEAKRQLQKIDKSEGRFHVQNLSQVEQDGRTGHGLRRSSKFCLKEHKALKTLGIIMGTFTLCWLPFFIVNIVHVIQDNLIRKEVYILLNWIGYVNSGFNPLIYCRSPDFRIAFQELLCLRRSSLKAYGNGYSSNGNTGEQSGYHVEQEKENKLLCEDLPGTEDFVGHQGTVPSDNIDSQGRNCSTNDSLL
Beta-adrenergic receptor kinase 1 (Homo sapiens), sequence (P25098 whole entry, looked up): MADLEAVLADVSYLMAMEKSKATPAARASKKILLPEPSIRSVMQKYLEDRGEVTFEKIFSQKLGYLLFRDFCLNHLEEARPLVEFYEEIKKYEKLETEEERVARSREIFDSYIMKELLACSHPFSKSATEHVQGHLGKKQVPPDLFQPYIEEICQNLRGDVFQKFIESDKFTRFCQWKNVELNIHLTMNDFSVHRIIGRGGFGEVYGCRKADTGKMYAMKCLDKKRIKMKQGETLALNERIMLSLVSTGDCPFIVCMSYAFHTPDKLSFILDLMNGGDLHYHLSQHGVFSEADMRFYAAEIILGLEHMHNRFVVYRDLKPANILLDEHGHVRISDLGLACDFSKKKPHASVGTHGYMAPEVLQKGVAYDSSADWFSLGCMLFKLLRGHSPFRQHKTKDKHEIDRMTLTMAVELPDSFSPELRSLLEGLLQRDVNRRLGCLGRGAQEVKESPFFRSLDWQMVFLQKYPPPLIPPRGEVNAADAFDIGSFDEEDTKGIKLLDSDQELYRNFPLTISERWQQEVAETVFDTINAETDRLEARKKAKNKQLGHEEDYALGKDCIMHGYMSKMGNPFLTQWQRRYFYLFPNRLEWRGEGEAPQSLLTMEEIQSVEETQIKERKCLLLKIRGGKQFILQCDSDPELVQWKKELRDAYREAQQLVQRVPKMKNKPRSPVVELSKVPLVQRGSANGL
ATP-binding cassette sub-family B member 6 (Homo sapiens), sequence (Q9NP58 whole entry, looked up): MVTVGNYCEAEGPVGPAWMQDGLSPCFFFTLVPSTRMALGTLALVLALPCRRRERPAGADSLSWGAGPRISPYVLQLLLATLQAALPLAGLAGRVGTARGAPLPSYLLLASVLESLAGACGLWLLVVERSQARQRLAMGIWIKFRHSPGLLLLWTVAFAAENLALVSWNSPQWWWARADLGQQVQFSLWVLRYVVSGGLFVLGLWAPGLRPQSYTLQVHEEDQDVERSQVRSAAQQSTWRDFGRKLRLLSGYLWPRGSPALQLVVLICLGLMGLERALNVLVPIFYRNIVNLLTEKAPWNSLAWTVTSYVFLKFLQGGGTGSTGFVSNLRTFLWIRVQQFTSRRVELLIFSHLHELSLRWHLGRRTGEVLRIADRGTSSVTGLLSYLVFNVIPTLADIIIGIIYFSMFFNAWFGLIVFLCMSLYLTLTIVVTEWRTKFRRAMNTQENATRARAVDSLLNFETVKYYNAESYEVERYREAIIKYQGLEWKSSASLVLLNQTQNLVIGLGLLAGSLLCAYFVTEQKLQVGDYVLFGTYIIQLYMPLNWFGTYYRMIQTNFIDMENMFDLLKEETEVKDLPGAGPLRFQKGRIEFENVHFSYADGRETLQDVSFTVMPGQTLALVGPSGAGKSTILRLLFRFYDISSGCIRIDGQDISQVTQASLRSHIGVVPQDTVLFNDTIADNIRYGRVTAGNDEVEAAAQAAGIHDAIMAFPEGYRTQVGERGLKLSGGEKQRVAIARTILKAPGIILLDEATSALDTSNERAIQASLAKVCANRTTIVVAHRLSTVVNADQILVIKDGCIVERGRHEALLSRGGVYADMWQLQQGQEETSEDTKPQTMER

On to `Cc1cc(/C=N/O)c(C)n1-c1ccc(Br)cc1`, for which, in test [1], the percent of DMSO control GFP was 100% (inactive). Moreover, the figures for the GFP response vs DMSO in test [2] and in test [4] were 101% (inactive) and 93.7% (inactive), respectively. For the same molecule, the percent response of DMSO control in test [3] was 96.5% (inactive). Moreover, the GFP response, % of DMSO in test [5] is 91.1% (inactive). The molecule also came in with a double positive events in test [6] of 65.6%. In test [6], the vesicle binding response is 263% (inactive). The inhibition in [7] was -7.79% (inactive); in test [11], -0.76% (inactive); in [15], -1% (inactive). Moreover, the superoxide response (% of plate) in test [8] was 115% (inactive). The aptamer binding inhibition in [9] is 2% (inactive). Also, the response in [10] is 11.8% (inactive); in test [12], -0.17% (inactive). Further, in test [13], the binding (% of control) was 105% (inactive). In addition, the efflux inhibition (fraction of control) in test [14] is -0.145 (inactive). The differentiation response in [16] is -6.03% (inactive).

With `COc1ccc2c(c1OC)C(=O)N1C2SC[C@H]1C(=O)NC1CC(C)(C)NC(C)(C)C1` (stereo partly drawn), the percent of DMSO control GFP in test [1] was 99.8% (inactive). For the same molecule, the GFP response vs DMSO in test [2] was 133% (inactive); in [4], 84.7% (inactive). In addition, in test [3], the percent response of DMSO control is 111% (inactive). In addition, the GFP response, % of DMSO in test [5] was 93.1% (inactive). Moreover, the double positive events in [6] was 48.3%. The vesicle binding response in test [6] was 17.2% (active). In addition, the inhibition in test [7] is 1.61% (inactive); in [11], 39.2% (inactive); in [15] it was 1% (inactive). For the same molecule, the superoxide response (% of plate) in test [8] is 91.6% (inactive). The aptamer binding inhibition in test [9] was 6% (inactive). In addition, the response is 3.43% (inactive) in test [10] and -0.76% (inactive) in test [12]. Further, the binding (% of control) in [13] was 103% (inactive). Further, in [14], the efflux inhibition (fraction of control) was 0.09 (inactive). Besides, in test [16], the differentiation response was 30.3% (inactive).

For `CCN(CC)c1ccc(C2=NNC(=O)CC2C)cc1[N+](=O)[O-]` (stereo not drawn), the percent of DMSO control GFP in test [1] was 97.4% (inactive). For the same molecule, the GFP response vs DMSO in test [2] is 102% (inactive); in [4], 119% (inactive). For the same molecule, the percent response of DMSO control in test [3] is 95.8% (inactive). In addition, in [5], the GFP response, % of DMSO is 105% (inactive). The double positive events in test [6] is 60.7%. In addition, the vesicle binding response in test [6] is 189% (inactive). Further, the results for the inhibition in test [7], in test [11] and in [15] were -15.4% (inactive), -4.02% (inactive) and -22% (inactive), respectively. Further, the superoxide response (% of plate) in [8] was 110% (inactive). In addition, the aptamer binding inhibition in test [9] is 3% (inactive). Also, the figures for the response in [10] and in test [12] were 0.9% (inactive) and -0.46% (inactive), respectively. Moreover, the binding (% of control) in test [13] was 98.9% (inactive). The efflux inhibition (fraction of control) in test [14] was -0.21 (inactive). For the same molecule, the differentiation response in test [16] was -4% (inactive).

Consider `N#C/C(=C/c1ccccc1)C(=O)NCc1ccccc1`, for which, in test [1], the percent of DMSO control GFP was 97.4% (inactive). Also, the GFP response vs DMSO in test [2] is 108% (inactive); in [4], 106% (inactive). In addition, in test [3], the percent response of DMSO control is 101% (inactive). The GFP response, % of DMSO in [5] was 102% (inactive). In addition, in test [6], the double positive events came out at 58%. Moreover, the vesicle binding response in test [6] is 197% (inactive). Also, the inhibition in test [7] is 7.76% (inactive); in test [11], 8.66% (inactive); in test [15], 3% (inactive). The superoxide response (% of plate) in test [8] was 95.8% (inactive). Moreover, the aptamer binding inhibition in test [9] is 0% (inactive). The response in test [10] is -0.74% (inactive); in test [12] it was -0.63% (inactive). The binding (% of control) in [13] is 101% (inactive). For the same molecule, in [14], the efflux inhibition (fraction of control) was -0.06 (inactive). Moreover, the differentiation response in test [16] is -18.4% (inactive).
